Measured values reported in the supplement of paper PMC12808144.
Values without a mark were called inactive.

Columns and labels:
Mel-DCC-11 = assay: cell viability relative to DMSO control (fraction of DMSO control); higher = less cytotoxic, active = 0.5 or less; settings: 1 µM; 120 h
How it was run: (§1)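 The screen used 384-well plates acoustically pre-spotted with 315 approved anti-cancer drugs from TargetMol, each at 1 µM in duplicate. Into each well went 40 µl of cells, 2500 NHEM-hTERT immortalized melanocytes or 1500 of patient-derived Mel-DCC-11 or its resistant subline Mel-DCC-11-R, and plates were kept 120 h, with the subline also tested alongside 8 µM of its selecting drug. Readout was by ATPlite 1step luminescence. Viability values were normalised to vehicle-treated controls and averaged between duplicates.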

NHEM-hTERT = assay: as above; settings: 1 µM; 120 h
How it was run: as §1

Mel-DCC-11-R = assay: cell viability relative to DMSO control (fraction of DMSO control); higher = less cytotoxic, active = 0.8 or less; settings: 1 µM, 120 h
How it was run: as §1

Row | Structure (SMILES) | cell viability (Mel-DCC-11) | cell viability (NHEM-hTERT) | cell viability (Mel-DCC-11-R; vemurafenib co-treatment 0 µM) | cell viability (Mel-DCC-11-R; vemurafenib co-treatment 8 µM)
1 | CC(C)(CO)c1cc2cc(NC(=O)C3(c4ccc5c(c4)OC(F)(F)O5)CC3)c(F)cc2n1C[C@@H](O)CO | 1.01 | 1.06 | 1.18 | 1.07
2 | CCCCCCNC(=O)n1cc(F)c(=O)[nH]c1=O [Carmofur] |  | 1.17 |  | 
3 | C#Cc1cccc(Nc2ncnc3cc4c(cc23)OCCOCCOCCO4)c1 [Icotinib] | 1.1 | 1.18 | 1.1 | 0.849
4 | CNNCc1ccc(C(=O)NC(C)C)cc1.Cl [Procarbazine hydrochloride] | 1.18 | 1.13 | 1.04 | 1.25
5 | Cl.N=C1CCCN1Cc1[nH]c(=O)[nH]c(=O)c1Cl [Tipiracil hydrochloride] |  | 0.914 |  | 
6 | Cl.N=C1CCCN1Cc1[nH]c(=O)[nH]c(=O)c1Cl.O=c1[nH]c(=O)n([C@H]2C[C@H](O)[C@@H](CO)O2)cc1C(F)(F)F.O=c1[nH]c(=O)n([C@H]2C[C@H](O)[C@@H](CO)O2)cc1C(F)(F)F |  | 0.967 |  | 
7 | CCOc1cc2ncc(C#N)c(Nc3ccc(OCc4ccccn4)c(Cl)c3)c2cc1NC(=O)/C=C/CN(C)C [Neratinib] | 1.03 | 0.732 | 1.31 | 0.643 (active)
8 | CCN(CC)CCOc1ccc2c(c1)C(=O)c1cc(OCCN(CC)CC)ccc1-2.Cl.Cl [Tilorone dihydrochloride] | 1.06 | 1.15 | 0.883 | 1.15
9 | CCCC(=O)O[C@]1(C(=O)CO)CC[C@H]2[C@@H]3CCC4=CC(=O)CC[C@]4(C)[C@H]3[C@@H](O)C[C@@]21C [Hydrocortisone butyrate] | 1.4 | 0.973 | 1.21 | 1.14
10 | COc1cc(NS(C)(=O)=O)ccc1Nc1c2ccccc2nc2ccccc12 [Amsacrine] |  | 0.72 |  | 
11 | CC1(C)CCC(CN2CCN(c3ccc(C(=O)NS(=O)(=O)c4ccc(NCC5CCOCC5)c([N+](=O)[O-])c4)c(Oc4cnc5[nH]ccc5c4)c3)CC2)=C(c2ccc(Cl)cc2)C1 | 1.42 | 0.502 | 1.04 | 1.23
12 | CC(C)C[C@@H](NC(=O)[C@H](O)[C@@H](N)Cc1ccccc1)C(=O)O.Cl [Bestatin hydrochloride] |  | 1.08 |  | 
13 | Cc1ccc(-c2ncc(Cl)cc2-c2ccc(S(C)(=O)=O)cc2)cn1 [Etoricoxib] |  | 1.17 |  | 
14 | Cc1ccc(NC(=O)c2ccc(CN3CCN(C)CC3)cc2)cc1Nc1nccc(-c2cccnc2)n1 [Imatinib] |  | 1.24 |  | 
15 | Cn1cnc2c(F)c(Nc3ccc(Br)cc3F)c(C(=O)NOCCO)cc21 [Binimetinib] | 0.195 (active) | 0.934 | 0.664 (active) | 0.406 (active)
16 | COc1cc2c(Nc3ccc(Br)cc3F)ncnc2cc1OCC1CCN(C)CC1 [Vandetanib] | 1.16 | 1.02 | 1.29 | 1.01
17 | COc1ccc2cc1Oc1ccc(cc1)C[C@H]1c3c(cc4c(c3Oc3cc5c(cc3OC)CCN(C)[C@@H]5C2)OCO4)CCN1C [Cepharanthine] | 0.589 | 1.13 | 0.934 | 0.912
18 | O=S(=O)([O-])CCS.[Na+] [Mesna] |  | 1.09 |  | 
19 | COc1cc(Nc2c(C#N)cnc3cc(OCCCN4CCN(C)CC4)c(OC)cc23)c(Cl)cc1Cl [Bosutinib] |  | 1.12 |  | 
20 | CC(C)=CCC/C(C)=C/CC/C(C)=C/CC/C(C)=C/CC1=C(C)C(=O)c2ccccc2C1=O [Menatetrenone] | 1.25 | 1.02 | 1.11 | 1.18
21 | O=C(/C=C/c1cccc(S(=O)(=O)Nc2ccccc2)c1)NO [Belinostat] |  | 0.737 | 0.839 | 0.659 (active)
22 | CO[C@H]1C[C@@H]2CC[C@@H](C)[C@@](O)(O2)C(=O)C(=O)N2CCCC[C@H]2C(=O)O[C@H]([C@H](C)C[C@@H]2CC[C@@H](OC(=O)C(C)(CO)CO)[C@H](OC)C2)CC(=O)[C@H](C)/C=C(\C)[C@@H](O)[C@@H](OC)C(=O)[C@H](C)C[C@H](C)/C=C/C=C/C=C/1C [Temsirolimus] |  | 0.758 | 1.53 | 0.786 (active)

Row | Structure (SMILES) | cell viability (Mel-DCC-11) | cell viability (NHEM-hTERT) | cell viability (Mel-DCC-11-R; vemurafenib co-treatment 0 µM) | cell viability (Mel-DCC-11-R; vemurafenib co-treatment 8 µM)
23 | S=P(N1CC1)(N1CC1)N1CC1 [Triethylenethiophosphoramide] |  | 0.98 | 0.91 | 0.932
24 | C[C@@H](Oc1cc(-c2cnn(C3CCNCC3)c2)cnc1N)c1c(Cl)ccc(F)c1Cl [Crizotinib] |  | 0.986 | 1.16 | 0.825
25 | C#CCC(Cc1cnc2nc(N)nc(N)c2n1)c1ccc(C(=O)N[C@@H](CCC(=O)O)C(=O)O)cc1 (stereo not given in full) [Pralatrexate] |  | 0.982 | 0.982 | 1.09
26 | Nc1ncn([C@@H]2O[C@H](CO)[C@@H](O)[C@H]2O)c(=O)n1 [Mylosar] |  | 0.874 | 0.927 | 0.745 (active)
27 | O=C(c1ccc(F)c(F)c1Nc1ccc(I)cc1F)N1CC(O)([C@@H]2CCCCN2)C1 [Cobimetinib] |  | 0.715 | 0.309 (active) | 0.302 (active)
28 | CC(C)C(=O)Nc1ccc([N+](=O)[O-])c(C(F)(F)F)c1 [Flutamide] |  | 1.25 | 1.1 | 1.21
29 | CC/C(=C(\c1ccccc1)c1ccc(OCCN(C)C)cc1)c1ccccc1.O=C(O)CC(O)(CC(=O)O)C(=O)O [Tamoxifen Z-isomer citrate] |  | 0.977 | 0.873 | 1.16
30 | CC(C)C[C@H](NC(=O)[C@H](CCc1ccccc1)NC(=O)CN1CCOCC1)C(=O)N[C@@H](Cc1ccccc1)C(=O)N[C@@H](CC(C)C)C(=O)[C@@]1(C)CO1 [Carfilzomib] |  | 0.0167 (active) | 0.0186 (active) | 0.018 (active)
31 | CN(N=O)C(=O)N[C@@H]1[C@@H](O)[C@H](O)[C@@H](CO)O[C@@H]1O [Streptozocin] |  | 1.11 | 0.976 | 1.1
32 | Nc1nc(=O)c2c([nH]1)NC[C@H](CNc1ccc(C(=O)N[C@@H](CCC(=O)[O-])C(=O)[O-])cc1)N2C=O.[Ca+2] [Calcium Levofolinate] |  | 1.02 | 1.8 | 1.27
33 | O=NN(CCCl)C(=O)NC1CCCCC1 [Lomustine] |  | 0.938 | 0.985 | 1.11
34 | COc1cc2nccc(Oc3ccc(NC(=O)C4(C(=O)Nc5ccc(F)cc5)CC4)cc3)c2cc1OC.O=C(O)C[C@H](O)C(=O)O |  | 0.932 | 1.05 | 0.365 (active)
35 | CCC1(O)C(=O)OCc2c1cc1n(c2=O)Cc2cc3cc(O)ccc3nc2-1 (stereo not given) [Hydroxy Camptothecine] |  | 0.899 | 0.422 (active) | 0.224 (active)
36 | O=C1CCC(N2C(=O)c3ccccc3C2=O)C(=O)N1 (stereo not given) [Thalidomide] |  | 1.1 | 0.897 | 0.589 (active)
37 | CCOC(=O)[C@@H](N)Cc1ccc(-c2cc(O[C@H](c3ccc(Cl)cc3-n3ccc(C)n3)C(F)(F)F)nc(N)n2)cc1.O=C(O)CNC(=O)c1ccccc1 [Telotristat Etiprate] |  | 1.04 | 1.08 | 1.07
38 | NC(=O)c1cccc2cn(-c3ccc([C@@H]4CCCNC4)cc3)nc12 [Niraparib] |  | 0.932 | 1.06 | 1.08
39 | COc1cccc2c1C(=O)c1c(O)c3c(c(O)c1C2=O)C[C@@](O)(C(C)=O)C[C@@H]3O[C@H]1C[C@H](N)[C@H](O)[C@H](C)O1.Cl [Daunorubicin hydrochloride] |  | 0.363 (active) | 0.0677 (active) | 0.0387 (active)
40 | O=C(/C=C\n1cnc(-c2cc(C(F)(F)F)cc(C(F)(F)F)c2)n1)NNc1cnccn1 [Selinexor] |  | 0.73 | 1.59 | 0.678 (active)
41 | Nc1nc(=S)c2[nH]cnc2[nH]1 [Thioguanine] |  | 1.06 | 1.31 | 0.933
42 | O=c1cc(O)c(Cl)c[nH]1 [Gimeracil] |  | 0.996 | 0.944 | 1.13
43 | CC[C@]1(O)C[C@@H]2C[N@@](CCc3c([nH]c4ccccc34)[C@@](C(=O)OC)(c3cc4c(cc3OC)N(C)[C@H]3[C@@](O)(C(=O)OC)[C@H](OC(C)=O)[C@]5(CC)C=CCN6CC[C@]43[C@@H]65)C2)C1.O=S(=O)(O)O [Vinblastine sulfate] |  | 0.567 | 0.488 (active) | 0.252 (active)
44 | COc1ccc2c(c1OC)C(=O)O[C@@H]2[C@H]1c2c(cc3c(c2OC)OCO3)CC[NH+]1C.[Cl-] [Noscapine hydrochloride] |  | 1.13 | 1.04 | 1.13
